For some assays here: Measured potencies and affinities stand elsewhere.
Columns and labels:
Design in all cases: scale not given: direction of the effect not stated beside the values
[1] = molecular target: Protein translocase subunit SecA (Escherichia coli (strain K12)) (UniProt P10408); assay: Assay to Identify E. coli SecA ATPase Inhibitors; assay type: functional; conditions: 30 µM
[2] = molecular target: T1, Ubiquitin-activating enzyme e1, putative (Leishmania donovani (strain BPK282A1)) (UniProt E9BSI1); assay: Leishmania donovani Ubiquitin Activating Enzyme (LdE1); assay type: functional; conditions: 30 µM
T1 sequence (whole entry): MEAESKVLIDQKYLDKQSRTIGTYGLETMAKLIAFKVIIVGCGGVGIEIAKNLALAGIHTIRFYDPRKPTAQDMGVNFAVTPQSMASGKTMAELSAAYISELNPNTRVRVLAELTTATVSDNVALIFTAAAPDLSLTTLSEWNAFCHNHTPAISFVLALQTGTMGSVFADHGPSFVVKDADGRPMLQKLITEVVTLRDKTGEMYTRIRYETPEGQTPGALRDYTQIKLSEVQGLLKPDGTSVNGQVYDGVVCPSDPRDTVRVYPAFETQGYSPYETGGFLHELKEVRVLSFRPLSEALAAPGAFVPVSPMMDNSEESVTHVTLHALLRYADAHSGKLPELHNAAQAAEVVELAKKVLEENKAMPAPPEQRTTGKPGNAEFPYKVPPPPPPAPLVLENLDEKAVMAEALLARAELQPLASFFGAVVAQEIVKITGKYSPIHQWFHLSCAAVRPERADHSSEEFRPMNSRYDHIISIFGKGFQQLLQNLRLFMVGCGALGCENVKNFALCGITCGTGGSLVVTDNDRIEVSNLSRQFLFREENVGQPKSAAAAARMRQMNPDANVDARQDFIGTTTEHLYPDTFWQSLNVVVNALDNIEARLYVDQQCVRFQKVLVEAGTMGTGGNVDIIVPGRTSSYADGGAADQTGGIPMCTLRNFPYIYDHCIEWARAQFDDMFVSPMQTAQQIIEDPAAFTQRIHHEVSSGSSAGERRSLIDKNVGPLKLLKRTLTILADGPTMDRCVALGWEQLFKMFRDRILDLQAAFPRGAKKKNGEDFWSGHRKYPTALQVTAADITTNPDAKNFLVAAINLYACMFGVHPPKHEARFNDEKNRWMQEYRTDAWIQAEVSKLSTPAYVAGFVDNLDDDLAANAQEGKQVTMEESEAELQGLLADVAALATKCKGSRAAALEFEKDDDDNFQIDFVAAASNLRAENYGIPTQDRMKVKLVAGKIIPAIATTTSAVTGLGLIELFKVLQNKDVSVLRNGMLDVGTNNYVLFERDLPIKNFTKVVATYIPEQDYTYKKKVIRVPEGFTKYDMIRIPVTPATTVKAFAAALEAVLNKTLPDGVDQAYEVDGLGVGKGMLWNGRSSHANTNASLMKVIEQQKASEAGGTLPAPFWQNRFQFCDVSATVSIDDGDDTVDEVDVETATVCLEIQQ

[3] = molecular target: AMP-activated protein kinase, AMPK (Homo sapiens) (UniProt P54646+O43741+P54619+Q9UGJ0+Q9Y478+Q13131+Q9UGI9); assay: AMP-dependent Kinase enzyme assay. An in vitro enzyme assay that detects ADP turnover that is directly proportional to AMPK activity. This uses naive AMPK that is activated during the assay with MK-8722; assay type: functional; conditions: 30 µM
[4] = molecular target: Sialic acid-binding Ig-like lectin 9 (Homo sapiens) (UniProt Q9Y336); assay: Hs-Siglec9 ALPHAscreen SOP 20170721; conditions: 10 µM
Trypanosoma cruzi = assay: Trypanosoma cruzi phosphomannomutase and mannose-1-phosphate guanylyltransferase assay; assay type: functional; conditions: 10 µM
[5] = molecular target: T2, Arginase-2, mitochondrial (Homo sapiens) (UniProt P78540); assay: in vitro enzyme assay to detect the production of urea directly proportional to the activity of Arginase II; assay type: functional; conditions: 33.3 µM; further: in the data most compounds retested in dose-response had high values
T2 sequence (whole entry): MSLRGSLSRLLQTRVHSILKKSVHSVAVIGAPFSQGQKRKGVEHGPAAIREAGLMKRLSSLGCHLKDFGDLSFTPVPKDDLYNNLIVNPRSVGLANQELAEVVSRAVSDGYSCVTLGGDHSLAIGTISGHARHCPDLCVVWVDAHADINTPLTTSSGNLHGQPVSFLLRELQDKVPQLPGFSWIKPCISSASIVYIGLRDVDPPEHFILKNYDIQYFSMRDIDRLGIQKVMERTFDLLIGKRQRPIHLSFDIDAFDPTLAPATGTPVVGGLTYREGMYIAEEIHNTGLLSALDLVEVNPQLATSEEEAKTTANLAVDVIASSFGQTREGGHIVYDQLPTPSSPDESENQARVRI

[6] = molecular target: T3, Proteasome subunit beta (Trypanosoma cruzi) (UniProt O96673); assay: Trypanosoma cruzi proteasome chymotrypsin-like activity (TcProtChymo) assay.; further: in the data most compounds retested in dose-response had high values; assay type: functional; conditions: 9.37 µM
T3 sequence (whole entry): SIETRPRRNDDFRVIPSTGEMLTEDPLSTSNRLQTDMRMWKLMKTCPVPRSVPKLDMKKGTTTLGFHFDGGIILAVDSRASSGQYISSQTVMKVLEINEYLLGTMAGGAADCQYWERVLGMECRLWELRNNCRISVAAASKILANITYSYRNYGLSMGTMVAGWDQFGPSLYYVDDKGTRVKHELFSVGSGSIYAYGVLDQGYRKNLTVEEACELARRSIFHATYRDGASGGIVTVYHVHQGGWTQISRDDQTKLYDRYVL

Homo sapiens = species on record: Homo sapiens; assay: To identify inhibition of the IFN signalling (Jak-Stat) pathway via expression of an eGFP reporter gene under the control of an IFN-stimulated response element (ISRE) containing MxA promoter.; assay type: functional; conditions: 30 µM
[7] = molecular target: T4, Tyrosyl-tRNA synthetase, putative (Trypanosoma cruzi (strain CL Brener)) (UniProt Q4DSP6); assay: Trypanosoma cruzi tyrosyl tRNA synthetase (TcYRS) _High Tyrosine SOP; assay type: functional; conditions: 30 µM; further: in the data most compounds retested in dose-response had high values
T4 sequence (whole entry): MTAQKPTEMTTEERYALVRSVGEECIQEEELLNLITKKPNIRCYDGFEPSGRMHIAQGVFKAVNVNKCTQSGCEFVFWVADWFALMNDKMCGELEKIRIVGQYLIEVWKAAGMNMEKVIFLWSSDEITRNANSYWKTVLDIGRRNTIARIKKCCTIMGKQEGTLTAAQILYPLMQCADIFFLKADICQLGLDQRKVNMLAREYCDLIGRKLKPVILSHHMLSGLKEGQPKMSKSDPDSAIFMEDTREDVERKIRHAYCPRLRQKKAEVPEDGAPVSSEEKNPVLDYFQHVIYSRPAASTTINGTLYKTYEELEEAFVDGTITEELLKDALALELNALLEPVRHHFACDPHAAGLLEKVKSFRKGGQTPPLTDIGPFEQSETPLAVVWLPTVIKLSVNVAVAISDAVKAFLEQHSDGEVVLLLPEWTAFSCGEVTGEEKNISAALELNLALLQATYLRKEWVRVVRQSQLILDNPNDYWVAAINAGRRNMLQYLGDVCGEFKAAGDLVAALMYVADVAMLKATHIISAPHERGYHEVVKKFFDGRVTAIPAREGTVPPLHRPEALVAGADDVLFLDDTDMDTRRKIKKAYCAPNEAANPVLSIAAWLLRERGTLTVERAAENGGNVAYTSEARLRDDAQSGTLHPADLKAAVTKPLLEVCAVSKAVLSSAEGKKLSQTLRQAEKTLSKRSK

[8] = molecular target: T4, Tyrosyl-tRNA synthetase, putative (Trypanosoma cruzi (strain CL Brener)); assay: Trypanosoma cruzi tyrosyl tRNA synthetase (TcYRS) SOP; assay type: functional; conditions: 30 µM
[9] = molecular target: Chromo domain-containing protein 1 (Saccharomyces cerevisiae (strain ATCC 204508 / S288c) (Baker's yeast)) (UniProt P32657); assay: ScCHD-1 Enzyme Inhibition Assay; assay type: functional; conditions: 30 µM; further: in the data most compounds retested in dose-response had high values
Chain of Chromo domain-containing protein 1 (Saccharomyces cerevisiae (strain ATCC 204508 / S288c) (Baker's yeast)) (P32657 whole entry, the tested form may be a part): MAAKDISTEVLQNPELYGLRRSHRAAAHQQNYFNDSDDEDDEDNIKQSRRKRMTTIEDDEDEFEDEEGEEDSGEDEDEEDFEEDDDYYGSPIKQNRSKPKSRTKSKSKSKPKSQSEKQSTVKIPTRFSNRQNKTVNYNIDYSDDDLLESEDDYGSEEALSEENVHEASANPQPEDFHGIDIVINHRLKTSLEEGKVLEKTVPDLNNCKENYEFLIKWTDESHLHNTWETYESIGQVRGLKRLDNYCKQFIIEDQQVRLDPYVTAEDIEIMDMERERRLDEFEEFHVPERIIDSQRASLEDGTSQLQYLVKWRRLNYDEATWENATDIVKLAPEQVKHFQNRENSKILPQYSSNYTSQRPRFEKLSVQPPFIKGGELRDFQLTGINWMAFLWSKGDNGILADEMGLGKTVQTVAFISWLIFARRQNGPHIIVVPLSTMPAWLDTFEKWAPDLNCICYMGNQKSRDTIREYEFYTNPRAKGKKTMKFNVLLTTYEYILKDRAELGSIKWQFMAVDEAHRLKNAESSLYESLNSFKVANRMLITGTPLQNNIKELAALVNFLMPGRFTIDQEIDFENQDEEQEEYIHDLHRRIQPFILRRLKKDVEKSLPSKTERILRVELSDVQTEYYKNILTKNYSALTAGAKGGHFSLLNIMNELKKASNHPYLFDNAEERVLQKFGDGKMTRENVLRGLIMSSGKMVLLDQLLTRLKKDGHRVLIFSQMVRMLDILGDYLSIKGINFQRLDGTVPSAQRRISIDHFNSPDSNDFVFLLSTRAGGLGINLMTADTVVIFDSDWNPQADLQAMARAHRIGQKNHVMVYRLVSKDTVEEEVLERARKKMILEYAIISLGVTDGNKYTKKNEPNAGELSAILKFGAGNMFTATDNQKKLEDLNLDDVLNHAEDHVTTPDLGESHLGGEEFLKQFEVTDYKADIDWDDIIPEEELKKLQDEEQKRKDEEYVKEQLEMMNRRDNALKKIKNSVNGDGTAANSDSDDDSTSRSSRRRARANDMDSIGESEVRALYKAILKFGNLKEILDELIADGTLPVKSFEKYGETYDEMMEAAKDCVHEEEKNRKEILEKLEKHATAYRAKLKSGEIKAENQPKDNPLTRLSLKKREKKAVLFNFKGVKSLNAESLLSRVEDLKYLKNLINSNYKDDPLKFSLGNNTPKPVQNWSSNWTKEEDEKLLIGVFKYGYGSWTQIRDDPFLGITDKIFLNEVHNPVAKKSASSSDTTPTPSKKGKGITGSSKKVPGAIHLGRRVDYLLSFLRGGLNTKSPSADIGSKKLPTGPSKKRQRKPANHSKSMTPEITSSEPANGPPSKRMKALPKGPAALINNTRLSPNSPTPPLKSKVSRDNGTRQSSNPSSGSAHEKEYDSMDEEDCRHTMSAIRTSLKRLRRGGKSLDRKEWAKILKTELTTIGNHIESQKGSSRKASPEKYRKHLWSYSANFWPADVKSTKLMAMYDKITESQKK

Chain of Protein translocase subunit SecA (Escherichia coli (strain K12)) (P10408 whole entry): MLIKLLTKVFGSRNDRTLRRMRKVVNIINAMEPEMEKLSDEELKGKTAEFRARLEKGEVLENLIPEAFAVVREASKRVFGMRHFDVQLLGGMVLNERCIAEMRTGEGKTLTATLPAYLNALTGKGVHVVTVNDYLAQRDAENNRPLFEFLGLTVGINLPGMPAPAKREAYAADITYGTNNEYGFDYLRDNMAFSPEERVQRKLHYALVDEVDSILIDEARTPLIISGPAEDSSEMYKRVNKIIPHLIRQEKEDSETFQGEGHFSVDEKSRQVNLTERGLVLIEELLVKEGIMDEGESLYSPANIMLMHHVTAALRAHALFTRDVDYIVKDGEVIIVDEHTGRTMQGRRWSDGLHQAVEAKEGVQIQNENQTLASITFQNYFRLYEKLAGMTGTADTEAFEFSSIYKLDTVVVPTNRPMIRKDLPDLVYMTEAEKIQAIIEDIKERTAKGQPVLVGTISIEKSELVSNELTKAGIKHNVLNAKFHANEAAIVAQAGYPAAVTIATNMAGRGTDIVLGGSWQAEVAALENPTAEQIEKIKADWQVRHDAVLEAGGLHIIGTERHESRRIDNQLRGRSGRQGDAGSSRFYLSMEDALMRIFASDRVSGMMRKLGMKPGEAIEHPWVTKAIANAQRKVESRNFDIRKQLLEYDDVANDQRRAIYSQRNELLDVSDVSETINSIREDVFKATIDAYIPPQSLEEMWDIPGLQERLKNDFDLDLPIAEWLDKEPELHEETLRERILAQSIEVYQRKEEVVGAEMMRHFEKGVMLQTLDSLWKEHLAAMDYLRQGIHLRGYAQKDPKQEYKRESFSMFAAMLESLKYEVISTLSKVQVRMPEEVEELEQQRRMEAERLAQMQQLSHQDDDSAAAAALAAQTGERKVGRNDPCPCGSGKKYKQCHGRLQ
Chain of Sialic acid-binding Ig-like lectin 9 (Homo sapiens) (Q9Y336 whole entry): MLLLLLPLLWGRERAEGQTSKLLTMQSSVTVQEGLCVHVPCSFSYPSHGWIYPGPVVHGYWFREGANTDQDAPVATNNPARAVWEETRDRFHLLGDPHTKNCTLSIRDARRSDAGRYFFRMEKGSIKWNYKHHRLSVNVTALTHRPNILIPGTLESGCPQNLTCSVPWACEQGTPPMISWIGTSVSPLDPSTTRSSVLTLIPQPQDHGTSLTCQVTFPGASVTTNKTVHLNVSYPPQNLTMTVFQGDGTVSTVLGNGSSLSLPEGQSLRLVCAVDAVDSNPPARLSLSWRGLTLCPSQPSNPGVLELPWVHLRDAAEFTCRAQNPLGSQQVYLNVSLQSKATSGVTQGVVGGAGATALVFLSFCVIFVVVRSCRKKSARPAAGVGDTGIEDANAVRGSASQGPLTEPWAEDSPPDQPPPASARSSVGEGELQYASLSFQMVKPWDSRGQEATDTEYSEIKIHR

| SMILES | Percent Effect [1] [%] | Percent Effect [2] [%] | Percent Effect [3] [%] | Percent Effect [4] [%] | Percent Effect (Trypanosoma cruzi) [%] | Percent Effect [5] [%] | Percent Effect [6] [%] | Percent Effect (Homo sapiens) [%] | Percent Effect [7] [%] | Percent Effect [8] [%] | Percent Effect [9] [%] |
| --- | --- | --- | --- | --- | --- | --- | --- | --- | --- | --- | --- |
| Cc1cnn(CC2CCCN2CC(=O)N(C)CCC#N)c1 (stereo not given) | -1.24 | -5.41 | -5.26 | 5.88 | -0.386 | -0.476 | 11.4 | -14.1 | -2.65 | -2.44 | 91.2 |
| COc1c(C2CCCN2C(=O)Cc2c(C)noc2C)c(C)nn1C (stereo not given) | -4.91 | 15.2 | -0.162 | 8.65 | 0.661 | 0.38 | 0.0819 | -12.4 | 7.39 | 16.5 | -6.93 |
| Cc1ccc(F)c(-n2nnc(C(=O)O)c2-c2ccncc2)c1 | -0.715 | 13.2 | 2.72 | -1.83 | -3.8 | -2.37 | 22.7 | -8.42 | 3.19 | 10.4 | -1.85 |
| Cc1ccc(CC(=O)N2Cc3nccn3CC(CN(C)C)C2)cc1 (stereo not given) | 2.93 | 11 | -4.31 | 9.23 | 0.198 | 5.59 | 15.3 | 20.1 | 8.33 | 16.1 | -2.84 |
| Cc1csc(N2CCN(C(=O)CCc3nccs3)CC2)n1 | -6.78 | 8.11 | -8.38 | 7.91 | 3.11 | -17.2 | 5.59 | 11.7 | 12.3 | 28.4 | -11.1 |
| Cc1ccc(-c2cccc(-c3ccn(CCN4CCCC4)n3)c2)nn1 | -0.771 | -8.11 | -1.02 | 3.72 | -3.09 | 0.952 | 4.31 | 7.06 | 5.82 | 0 | 0.00646 |
| COCCN1CCN(C(=O)C2CC=CC2)Cc2cccnc21 | -4.04 | 8 | 10.1 | 4.75 | 7.14 | -55.4 | 10.4 | -18.4 | 3.12 | 17.5 | -7.24 |
| COc1ccc(NC(=O)Cn2nc(C)ccc2=O)cc1OC | -3.84 | -1.33 | 2.94 | 4.69 | -0.786 | -5.46 | 7.39 | -3.33 | 3.17 | 5.13 | 0.459 |
| CCOc1ccccc1C1CCCN1 (stereo not given) | -5.25 | 7.89 | 2.38 | -2.36 | 1.27 | -7.1 | 15.4 | -5.78 | -1.06 | 2.6 | -7.12 |
| CN1CCc2onc(CNc3ncccn3)c2C1 | -7.63 | 2.67 | 0.141 | -6.27 | -7.53 | -53.9 | 3.25 | 3.62 | 0 | 5 | -6.01 |
